Data on three molecules can be found in PubChem BioAssay (EPA / NIEHS).

Each structure is given as a SMILES string. Records with an inconclusive call do not appear. The source made the active and inactive calls. How the source made its calls: active means hit-call score of the fitted dose curve at least 0.9, where 1 is the maximum; inconclusive means response in the unintended direction; inactive means score below 0.9.

In the assay the target is human Adrenergic, Alpha 2c Receptor (Adra2C), ADRA2C (gene 152) (UniProt P18825). The assay is described as follows: NVS_GPCR_hAdra2C: NovaScreen (NVS) G Protein-Coupled Receptor Assay for human Adrenergic, Alpha 2c Receptor (Adra2C) (AID 2283259). The method in brief: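 Radioligand binding on Sf9-expressed receptor membranes, 1 h after chemical dosing, filter-based scintillation read-out. Loss of binding fitted positively versus DMSO; primary duplicate screen at 25 uM, actives retested in concentration series.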
Sequence of human Adrenergic, Alpha 2c Receptor (Adra2C), ADRA2C (gene 152) (P18825 whole entry, looked up): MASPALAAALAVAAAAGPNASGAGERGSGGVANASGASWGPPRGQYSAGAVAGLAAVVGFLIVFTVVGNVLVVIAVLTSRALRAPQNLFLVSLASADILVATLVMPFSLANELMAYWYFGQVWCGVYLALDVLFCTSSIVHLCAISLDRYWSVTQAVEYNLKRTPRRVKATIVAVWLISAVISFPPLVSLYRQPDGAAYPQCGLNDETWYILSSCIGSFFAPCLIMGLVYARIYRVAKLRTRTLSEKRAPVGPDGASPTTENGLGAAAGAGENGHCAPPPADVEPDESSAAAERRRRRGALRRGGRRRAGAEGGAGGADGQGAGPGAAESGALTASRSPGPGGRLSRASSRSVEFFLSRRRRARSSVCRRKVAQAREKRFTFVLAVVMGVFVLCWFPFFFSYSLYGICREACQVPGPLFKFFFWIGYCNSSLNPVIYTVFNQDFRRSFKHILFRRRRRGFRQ
As to `CCCCCCCc1ccc(O)cc1`, the call was inactive. On the same count and under the same terms, the same measure for `CSC(C)(C)C=NO`: “inactive”. Regarding `CC1(C)CN=C(NN=C(/C=C/c2ccc(C(F)(F)F)cc2)/C=C/c2ccc(C(F)(F)F)cc2)NC1`, the AC50 is 8.95 µM (active).

The term AC50 denotes the midpoint of the concentration-response curve, whichever way the signal moves.
